Each structure is given as a SMILES string. Results filed as inconclusive are left out. The source made the active and inactive calls. The call rests on the fitted dose curve; in most records, active means well fitted curve in the direction sought with a large enough effect; inconclusive means small, poorly fitted or top-dose-only effect, or another doubt; inactive means no such curve, though single readings can be large; an effect the other way counts as inactive or inconclusive.

Test [1] has as its system Zika virus NS2B-NS3 protease (linked construct). As to the kind of experiment: Primary screen NINDS Rhodamine qHTS for Zika virus inhibitors (AID 1347160). Further: nearly all actives have a fitted effect of over 55% in size. Further: potency means the concentration at half of the fitted maximal effect. The method in brief:
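Purified linked NS2B-NS3 protease (NS2B hydrophilic domain joined to NS3 protease by flexible linker), 25 nM in 10 mM Tris-HCl pH 8.0, 0.01% Tween 20. Compounds titrated, 15 min preincubation at room temperature; 1.5 microM Rhodamine110 substrate, FITC fluorescence change over 15 min.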
A general note: In qHTS, concentration-response curves come from the screen itself.

The nature of test [2]: OV-KATE Cancer Cell Toxicity qHTS against the NCATS CANVASS Library (AID 1347345). The method in brief: (§1)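 Following a 4 h pre-incubation of 1000 seeded cells, compounds were pinned in an 11-pnt dilution series and left for 72 h; viability then came from CellTiter-Glo.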
Test [3] is described as follows: HPAF-II Cancer Cell Toxicity qHTS against the NCATS CANVASS Library (AID 1347346). Further: series mostly up to about 38 µM; nearly all actives have a fitted effect of over 55% in size. The method in brief: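 Cytotoxicity in HPAF-II pancreatic cancer cells: 72 h treatment across 11 concentrations, ATP-based CellTiter-Glo luminescence endpoint.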
The nature of test [4]: UWB1.289 Cancer Cell Toxicity qHTS against the NCATS CANVASS Library (AID 1347347). Further: nearly all actives have a fitted effect of over 60% in size. Put shortly: as §1
Test [5] is described as follows: Panc-1005 Cancer Cell Toxicity qHTS against the NCATS CANVASS Library (AID 1347349). Further: series mostly up to about 38 µM; nearly all actives have a fitted effect of over 60% in size. The method in brief: as §1
Test [6] can be described thus: HPAF-II 24hr Apoptosis Induction qHTS against the NCATS CANVASS Library (AID 1347356). Put shortly:
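Apoptosis induction in HPAF-II pancreatic cancer cells is measured as caspase-3/7 luminescence after a 24-hour exposure to compounds.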

A short description of test [7]: HPAF-II 12hr Apoptosis Induction qHTS against the NCATS CANVASS Library (AID 1347358). The method in brief: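 Apoptosis in HPAF-II pancreatic cancer cells is scored as caspase 3/7 luminescence following a 12-hour exposure to an 11-point compound series.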
The nature of test [8]: HEK293 24hr Apoptosis Induction qHTS against the NCATS CANVASS Library (AID 1347359). Put shortly: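 Caspase-3/7 activation measured as luminescence from the DEVD-based Caspase-Glo reagent, 15 min at room temperature, following 24-hour compound treatment of HEK293 cells.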
Test [9] is described as follows: HPAF-II 18hr Apoptosis Induction qHTS against the NCATS CANVASS Library (AID 1347360). The method in brief: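 Caspase-3/7 activation was measured with luminescent Caspase-Glo 3/7 reagent (15 min, RT) in HPAF-II cancer cells (500 cells/well). Before detection, cells had been treated for 18 h at 37 C with compounds (11 points).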
The nature of test [10]: HEK293 12hr Apoptosis Induction qHTS against the NCATS CANVASS Library (AID 1347361). The method in brief:
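HEK293 cells (500/well, DMEM + 10% FBS) were exposed to natural products across an 11-point series for 12 hours at 37 degrees C. Caspase-3/7 activity was then measured with DEVD luciferase luminescence after 15 min at room temperature.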

Test [11] relates to NAD(P)H diaphorase (Clostridium kluyveri). As to the kind of experiment: Diaphorse counterscreen qHTS: Assay Interference Panel against the NCATS CANVASS Library (AID 1347362). Further: potency means the concentration at half of the fitted maximal effect. Put shortly: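 Counterscreen for coupling-enzyme interference: resorufin fluorescence from resazurin/NADH turnover, read after 5 min at room temperature. Compounds were tested over an 11-point series after 15 min dark preincubation with diaphorase in PBS-Tween.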

Test [12] has as its target Luciferin 4-monooxygenase (Photinus pyralis) (UniProt P08659). As to the kind of experiment: Firefly luciferase counterscreen qHTS: Assay Interference Panel against the NCATS CANVASS Library (AID 1347363). Further: series mostly up to about 57 µM. Put shortly:
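Luminescence inhibition readout: compounds (11-point qHTS) sat 15 min at room temperature with substrate mix (0.013 mM luciferin and ATP), then firefly luciferase was added and signal read 5 min later.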
On the technique in general: Counterscreens check selectivity or assay interference.

Test [13] in a line: qHTS for ATAD5 Agonist screened against the NCATS CANVASS Library (AID 1347367).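 Further: luciferase reporter driven by ATAD5 which rises upon DNA damage.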 The method in brief: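 Genotoxicity via ATAD5-luciferase luminescence after 16 h compound exposure (11-point series) at 37C in HEK293T-ATAD5 cells. CellTiter-Fluor viability read precedes the luminescence read; MMS serves as positive control.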
A short description of test [14]: qHTS for ATAD5 Antagonist screened against the NCATS CANVASS Library (AID 1347370). Further: nearly all actives have a fitted effect of over 65% in size. Further: potency means the concentration at half of the fitted maximal effect. The method in brief: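 HEK293T cells with a stably integrated ATAD5-controlled luciferase reporter were exposed to compounds (11-pt) alongside 10 uM 5-fluorouridine as ATAD5 stabilizer for 16hr at 37C. Viability was read by CellTiter-Fluor fluorescence, then ATAD5 by luminescence.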

Test [15] in a line: J3T Cancer Cell Toxicity qHTS against the NCATS CANVASS Library (AID 1347371). The method in brief:
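Viability of the J3T glioma line from dog is scored by ATP luminescence after a 72 hr incubation with natural products.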

Test [16] concerns the target Nuclear receptor subfamily 1 group I member 3 (Homo sapiens) (UniProt Q14994). As to the kind of experiment: qHTS for Constitutive Androstane Receptor (CAR) Agonist screened against the NCATS CANVASS Library (AID 1347373).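 Further: every well also contained 1.5 µM PK11195 alongside the test compound.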 The method in brief: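 CAR agonism is scored as CYP2B6-promoter luciferase induction in a double-stable transfected HepG2 line, where 1.5uM PK11195 is included in each well. Compounds were tested over a 24hr exposure.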

Test [17] can be described thus: qHTS for Hypoxia signaling pathway (HIF-1) agonists against the NCATS CANVASS Library (AID 1347375). Put shortly: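 Inducers of HIF-1 signaling were detected in ME-180 cells bearing an HRE-driven beta-lactamase reporter after 17 h compound exposure. Activity came from CCF4-AM FRET emission ratio (460/530 nm) in qHTS format.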
The nature of test [18]: 10-beta competent E. coli microbial cell viability qHTS against the NCATS CANVASS Library (AID 1347376). Further: series mostly up to about 46 µM. Put shortly:
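Cytotoxicity toward competent E. coli is scored from cellular ATP content via BacTiter-Glo luminescence following overnight compound exposure at 37C, 5% CO2.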

A short description of test [19]: qHTS for Inflammasome Signaling Inhibitors: IL-1-beta AlphaLISA screen against the NCATS CANVASS Library (AID 1347379).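 Further: human THP-1 cells primed with LPS then triggered with ATP.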 The method in brief: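 Human THP-1 cells were pretreated 1 hr at 37 °C with compounds (up to 57.5 uM final), then stimulated with LPS (250 ng/mL final) and ATP (1.25 mM final). Secreted IL-1B was read by AlphaLISA after 16 hr.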
The nature of test [20]: Inflammasome Signaling qHTS Counterscreen: IL-1-beta AlphaLISA counterscreen against the NCATS CANVASS Library (AID 1347381).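 Further: cell-free check with purified IL-1β in medium and no THP-1 cells; series mostly up to about 57 µM.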 The method in brief:
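To flag interference with the AlphaLISA read-out, a known amount of purified IL-1-beta (4 pg) replaced cell supernatant. Detection used anti-IL-1-beta acceptor beads, biotinylated antibody and streptavidin donor beads at room temperature.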

Sequence of Nuclear receptor subfamily 1 group I member 3 (Homo sapiens) (Q14994 whole entry, looked up): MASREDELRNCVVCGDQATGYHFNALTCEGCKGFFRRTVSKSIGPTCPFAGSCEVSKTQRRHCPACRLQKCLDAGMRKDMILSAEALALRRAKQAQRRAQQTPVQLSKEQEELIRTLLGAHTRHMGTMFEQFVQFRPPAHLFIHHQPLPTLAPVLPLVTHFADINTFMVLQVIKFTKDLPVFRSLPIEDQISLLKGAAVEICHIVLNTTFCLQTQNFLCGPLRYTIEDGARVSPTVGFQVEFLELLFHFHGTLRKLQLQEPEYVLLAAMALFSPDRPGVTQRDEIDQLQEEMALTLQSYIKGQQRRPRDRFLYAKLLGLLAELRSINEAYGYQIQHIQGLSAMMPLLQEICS
Sequence of Luciferin 4-monooxygenase (Photinus pyralis) (P08659 whole entry, looked up): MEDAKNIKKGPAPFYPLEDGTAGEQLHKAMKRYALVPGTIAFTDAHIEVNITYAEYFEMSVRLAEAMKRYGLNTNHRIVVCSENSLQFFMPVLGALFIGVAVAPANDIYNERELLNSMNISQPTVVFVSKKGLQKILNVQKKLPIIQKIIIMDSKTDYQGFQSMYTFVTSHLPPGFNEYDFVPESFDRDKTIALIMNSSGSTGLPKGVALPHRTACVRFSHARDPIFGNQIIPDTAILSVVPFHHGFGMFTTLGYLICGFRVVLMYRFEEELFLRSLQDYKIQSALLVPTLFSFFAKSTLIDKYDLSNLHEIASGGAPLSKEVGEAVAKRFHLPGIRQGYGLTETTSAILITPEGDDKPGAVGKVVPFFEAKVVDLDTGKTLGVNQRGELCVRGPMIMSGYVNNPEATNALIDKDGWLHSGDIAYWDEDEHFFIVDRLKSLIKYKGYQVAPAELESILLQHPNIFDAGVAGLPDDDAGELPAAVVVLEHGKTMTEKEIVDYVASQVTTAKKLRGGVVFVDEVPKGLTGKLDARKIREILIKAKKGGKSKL

Take `C[C@@H]1O[C@H](c2c(O)cc(O)c3c(=O)cc(-c4ccc(O)cc4)oc23)[C@H](O)[C@H](O)[C@H]1O`: in test [1], the Potency is 34.9 µM (active). Also, the Potency result in test [2], in test [3], in test [4], in test [5], in test [7] and in test [8] was “inactive” throughout. Besides, the Potency entry in test [9], in test [10], in [11], in test [12], in test [13] and in test [14] was “inactive” each time. Moreover, the Potency result in test [15], in test [17] and in [19] was “inactive” throughout. In addition, the call in test [6], in [16], in [18] and in test [20] was inactive.
As for `C=C1C[C@@]23C=CC(=O)[C@@](C)(CCC(=O)Nc4c(OC5O[C@H](CO)[C@@H](O)[C@H](O)[C@H]5O)ccc(C(=O)O)c4O)C2C[C@@H]1CC3` (stereo not given in full), the Potency in [1] is 39.2 µM (active). Besides, the Potency entry in test [2], in test [3], in test [4], in [5], in test [7] and in test [8] was “inactive” in each case. The Potency result in [9], in test [10], in test [11], in test [12], in test [13] and in test [14] was “inactive” each time. Besides, the Potency entry in [15], in test [17] and in test [19] was “inactive” throughout. In addition, the outcome in test [6], in test [16], in test [18] and in [20] was inactive.
`CC(=O)NC[C@@H]1O[C@H](CC/C=C(C)/C(C)=C/C=O)[C@H](C)C[C@H]1O`: in test [1], the Potency was 49.3 µM (active). Besides, the Potency result in test [2], in test [3], in [4], in [5], in [7] and in test [8] was “inactive” each time. In addition, the Potency entry in test [9], in [10], in test [11], in test [12], in test [13] and in test [14] was “inactive” throughout. In addition, the Potency entry in test [15], in [17] and in [19] was “inactive” in each case. Also, the result in test [6], in test [16], in test [18] and in test [20] was inactive.
For `CC[C@@H]1C[C@@]2(CC)OC(=O)[C@@]3(CC)OC(=O)[C@@H]1[C@@H]23`, the Potency result in test [1], in test [2], in test [3], in [4], in test [5] and in test [7] was “inactive” each time. For the same molecule, the Potency result in test [8], in test [9], in test [10], in [11], in [12] and in test [13] was “inactive” throughout. The Potency result in test [14], in test [15], in test [17] and in test [19] was “inactive” in each case. The molecule was classed as inactive in [6], in [16], in test [18] and in [20].
For the molecule `CC1(C)CCC[C@]2(C)[C@@H]1CC[C@@]13C[C@@H](CC[C@H]12)C(C)(O)C3` (stereo not given in full), the Potency in test [1] was 44 µM (active). For the same molecule, the Potency entry in [2], in [3], in test [4], in test [5], in test [7] and in test [8] was “inactive” each time. Also, the Potency result in test [9], in test [10], in [11], in [12], in test [13] and in test [14] was “inactive” each time. Also, the Potency entry in test [15], in [17] and in [19] was “inactive” throughout. The molecule was classed as inactive in [6], in [16], in test [18] and in test [20].
With `COc1ccc(CCCc2cc(O)c(OC)c(O)c2)c(O)c1O`, the Potency in test [1] is 11 µM (active); in test [11], 21.6 µM (active); in [14], 11.7 µM (active). Further, the Potency entry in test [2], in [3], in [4], in test [5], in test [7] and in test [8] was “inactive” each time. Further, the Potency result in test [9], in test [10], in [12], in test [13], in test [15] and in [17] was “inactive” throughout. Besides, the Potency result in test [19] is “inactive”. Moreover, the molecule was classed as inactive in [6], in [16], in test [18] and in [20].
In the case of `O=C1c2c(O)cc(O)cc2O[C@@H](c2ccc(O)cc2)[C@@H]1c1c(O)cc(O)c2c(=O)cc(-c3ccc(O)c(O)c3)oc12`, the Potency in [1] is 3.92 µM (active). Besides, the Potency result in [2], in test [3], in test [4], in test [5], in test [7] and in [8] was “inactive” throughout. Also, the Potency result in test [9], in test [10], in test [11], in [12], in [13] and in test [14] was “inactive” throughout. Besides, the Potency result in [15], in test [17] and in test [19] was “inactive” throughout. Further, the molecule was classed as inactive in test [6], in test [16] and in test [20].
As for `C/C=C/C[C@@H](C)[C@@H](O)[C@H]1C(=O)N[C@@H](CC)C(=O)N(C)CC(=O)N(C)[C@@H](CC(C)C)C(=O)N[C@@H](C(C)C)C(=O)N(C)[C@@H](CC(C)C)C(=O)N[C@@H](C)C(=O)N[C@H](C)C(=O)N(C)[C@@H](CC(C)C)C(=O)N(C)[C@@H](CC(C)C)C(=O)N(C)[C@H](C(C)C)C(=O)N1C`, in test [1], the Potency entry is “inactive”.
Consider `C[C@@]12CCC[C@@](C)(C(=O)O)[C@H]1C[C@@H](O)[C@]13C[C@H]4C[C@H](O[C@@]4(C)C1)[C@@H]23`, for which, in test [1], the Potency was 31.1 µM (active). The Potency result in test [2], in [3], in [4], in test [5], in test [7] and in [8] was “inactive” in each case. The Potency entry in test [9], in test [10], in test [11], in [12], in test [13] and in test [14] was “inactive” in each case. Moreover, the Potency result in test [15], in test [17] and in test [19] was “inactive” each time. Further, the molecule was classed as inactive in test [6], in [16], in test [18] and in test [20].
For the molecule `CN1C(=O)C2C(N=CN2C)N(C)C1=O` (stereo not given), the Potency result in test [1], in test [2], in [3], in [4], in test [5] and in [7] was “inactive” each time. The Potency result in test [8], in test [9], in [10], in test [11], in test [12] and in [13] was “inactive” throughout. For the same molecule, the Potency entry in [14], in test [15], in [17] and in [19] was “inactive” each time. Also, the call in test [6], in test [16], in test [18] and in test [20] was inactive.

The record behind these values is PubChem BioAssay (NCATS).
